Screening results (PubChem)
Shown are actives, neighbours in structure and some others; about 4.7% of the full set was active somewhere.
ATXN viability: viability counter-screen for ATXN expression inhibitors; S2 cells (HEK-293 line with an ATXN2-luciferase reporter) viability, CellTiter-Fluor protease fluorescence, 24 h; Potency, µM (titrated, usually from 56.7 µM), actives largely listed as cytotoxic; 400,000 compounds, 0.49% hits; AID 651635; further: potency means the concentration at half of the fitted maximal effect; nearly all actives have a fitted effect of over 40% in size
D3 antag: antagonists of human D3 dopamine receptor. P35462. D3R cells, DiscoveRx beta-arrestin luminescence, antagonist mode; stronger effect = lower value. max response, negative = inhibition, %. 360,000 compounds, 2.5% hits; in the data active means max response below about -50%; inconclusive means no clear call, values can overlap the other calls; further: on the % scale 0 is the no-effect control and ±100 the full control effect
Target sequence (P35462 whole entry, looked up): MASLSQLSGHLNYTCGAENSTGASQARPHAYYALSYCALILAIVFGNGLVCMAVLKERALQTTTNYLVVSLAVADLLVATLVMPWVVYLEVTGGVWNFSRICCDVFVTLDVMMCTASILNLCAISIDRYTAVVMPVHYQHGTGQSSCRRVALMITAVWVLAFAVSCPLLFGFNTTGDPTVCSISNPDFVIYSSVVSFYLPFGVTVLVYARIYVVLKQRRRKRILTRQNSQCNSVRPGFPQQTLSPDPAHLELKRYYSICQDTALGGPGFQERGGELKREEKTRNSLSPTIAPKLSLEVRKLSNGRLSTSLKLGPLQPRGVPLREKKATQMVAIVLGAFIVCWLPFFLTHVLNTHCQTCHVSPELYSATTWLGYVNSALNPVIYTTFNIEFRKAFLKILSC
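Cells plated overnight at 1500 cells/well, then exposed to library compounds with dopamine controls for 90 minutes at 37 degrees C. DiscoveRx reagent added for 30–60 minutes at room temperature; luminescence read, quantitative HTS format.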
HepG2 tox-1: counter-screen for TGF-b inhibitors: cytotoxicity in HepG2 cells; Potency, µM (highest dose often 46.1 µM), inactives show top-dose activity change, negative = cytotoxicity, most hits filed as cytotoxic; HepG2 CAGA-GFP viability, ATP luminescence, 18 h; 410,000 compounds, 0.76% hits; further: potency means the concentration at half of the fitted maximal effect
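HepG2 CAGA-GFP cells (1000/well, DMEM with 1% FBS) received compound, then TGF-beta at 500 pg/mL final, and were incubated 18 hours at 37 degrees C. Viability was read by CellTiter-Glo luminescence. Media-only wells were set as complete cell-killing and DMSO as no toxicity.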
ATXN2 expr inh: reduces ATXN2 reporter expression in HEK-293 cells | HEK-293 ATXN2-luciferase reporter, luminescence, 24 h | Potency, µM (series often up to 57 µM), without a hit: top-dose activity change, negative = inhibition, most hits filed as inhibitors | 360,000 compounds, 0.72% hits | AID 1745845; further: potency means the concentration at half of the fitted maximal effect; on the % scale 0 is the no-effect control and ±100 the full control effect; nearly all actives have a fitted effect of over 55% in size
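ATXN2-luciferase reporter cells (luciferase flanked by upstream and downstream ATXN2 gene portions) were treated 24 h at 37 °C with compounds at up to 57 uM. SteadyGlo luminescence gave expression; GF-AFC fluorescence gave viability.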
TGFb inhibitor: TGF-b pathway inhibition; HepG2 CAGA-GFP TGF-b/SMAD3 reporter, GFP fluorescence, 18 h; TGF-beta stimulated, 500 pg/mL final; Potency, µM (titrated, usually from 46.1 µM), for the others: at the highest dose activity, negative = inhibition, actives largely listed as inhibitors; 410,000 compounds, 1.2% hits; AID 588855; further: potency means the concentration at half of the fitted maximal effect; on the % scale 0 is the no-effect control and ±100 the full control effect; nearly all actives have a fitted effect of over 65% in size
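Inhibition was scored as loss of TGF-beta-induced (500 pg/mL final, 18 hours, 37 degrees C) GFP in HEPG2 cells carrying a CAGA-GFP reporter, in DMEM with 1% FBS. Well GFP was summed per cell; Activity was normalised to unstimulated and stimulated DMSO wells, then concentration-response fitting.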
D3 ag: activates the human D3 dopamine receptor; D3R DiscoveRx beta-arrestin cells, luminescence, 90 min; max activation, %; 410,000 compounds, 0.58% hits; AID 652048; in the data active means max activation above about 30%; further: 0% is about no effect
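Cells at 1500/well, incubated overnight, then treated with pinned compounds (dopamine as control) for 90 min at 37 degrees C. DiscoveRx reagent added for 30 - 60 minutes at room temperature; luminescence read.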
TGFb confirm: confirmation of TGF-b signaling inhibitors in HepG2 reporter cells | shares compounds with TGFb inhibitor | HepG2 CAGA-GFP TGF-b reporter, GFP fluorescence, 18 h; cells stimulated with TGF-beta, 500 pg/mL | AID 720534 | Potency, µM (highest dose often 46.1 µM), for inactives: at the highest dose activity, negative = inhibition, usual class: inhibitors | 1,600 compounds, 63% hits; further: potency means the concentration at half of the fitted maximal effect; on the % scale 0 is the no-effect control and ±100 the full control effect; nearly all actives have a fitted effect of over 65% in size
HepG2 tox-2: toxic to HepG2 cells in TGF-b counterscreen; Potency, µM (titrated, usually from 46.1 µM), for the others: top-dose activity, negative = cytotoxicity, usual class: inhibitors; shares compounds with TGFb inhibitor; HepG2 CAGA-GFP viability, ATP luminescence, 18 h; cells stimulated with TGF-beta, 500 pg/mL; AID 720535; 1,600 compounds, 27% hits; further: potency means the concentration at half of the fitted maximal effect; on the % scale 0 is the no-effect control and ±100 the full control effect; nearly all actives have a fitted effect of over 70% in size
CCL64 TGFb inh: TGF-b inhibition, CCL64 orthogonal assay | Potency, µM (highest dose often 46.1 µM), for the others: at the top dose activity, negative = inhibition, most hits filed as inhibitors | shares compounds with TGFb inhibitor | CCL64 CAGA-GFP reporter, TGF-b stimulated, GFP fluorescence, 18 h | AID 720536 | 1,600 compounds, 41% hits; further: potency means the concentration at half of the fitted maximal effect; nearly all actives have a fitted effect of over 65% in size
COP TGFb inh: TGF-b inhibition validated with COP promoter; HepG2 COP-GFP TGF-b reporter, GFP fluorescence, 18 h; cells stimulated by added recombinant TGF-beta; 1,600 compounds, 3% hits; AID 720537; Potency, µM (titrated, usually from 46.1 µM), inactives show top-dose activity, negative = inhibition, most hits filed as inhibitors; shares compounds with TGFb inhibitor; further: potency means the concentration at half of the fitted maximal effect; nearly all actives have a fitted effect of over 70% in size
* hit, by the source's call; i = inactive; ? = inconclusive; . = not tested or not shown. Unless noted, the call rests on the fitted dose curve; in most records, active means well fitted curve in the direction sought with a large enough effect; inconclusive means small, poorly fitted or top-dose-only effect, or another doubt; inactive means no such curve, though single readings can be large; an effect the other way counts as inactive or inconclusive.

SMILES	ATXN viability	D3 antag	HepG2 tox-1	ATXN2 expr inh	TGFb inhibitor	D3 ag	TGFb confirm	HepG2 tox-2	CCL64 TGFb inh	COP TGFb inh
COc1ccccc1NC(=O)NCCCN1CCN(c2ccc(F)cc2)CC1	i	.	-11.3%	-4.3%	2.9%	-21.4	.	.	.	.
Cc1ccc(-c2ccc(SCC(=O)Nc3ccc4c(c3)OCCO4)nn2)cc1	?	21.5	-20.5%	34.3%	3.16µM*	3.3	20.6µM*	3.1%	7.9%	-6.5%
COc1ccccc1-c1cc(C(F)(F)F)nc(S(=O)(=O)CCCC(=O)N2CCOCC2)n1	17.8µM*	?	-126.2%	?	2.24µM*	-7.8	1.84µM*	20.6µM*	4.11µM*	?
c1ccc(-c2nn3c(Cn4nnc5ccccc54)nnc3s2)nc1	i	-8.9	0.7%	1.3%	-2.0%	-4.8	.	.	.	.
O=C(CCC(=O)N1CCSc2ccccc21)NCc1cccc(Cl)c1	i	4.6	-19.0%	-8.1%	?	-5.0	?	-8.4%	6.9%	-1.4%
CC(=O)c1ccc(Nc2nc(C(N)Cc3ccc(C(F)(F)F)cc3)cs2)cc1 (centres undefined)	i	15.3	-93.9%	0.0%	?	5.9	.	.	.	.
O=C(C(=O)c1cc(Br)ccc1O)c1cc(Br)ccc1O	?	-13.5	-34.7%	?	6.31µM*	11.7	6.51µM*	11.6µM*	4.61µM*	81.4%
Cc1ccc(C(=O)NCCN2C3=NC[C@H](C(C)C)N3C[C@H]2Cc2ccc(O)cc2)cc1Br	?	0.0	-53.3%	?	-15.5%	-44.0	.	.	.	.
CSc1ccc(CNC(=O)Cn2nc(N3CCN(c4ccccc4)CC3)ccc2=O)cc1	i	.	-19.4%	17.7%	-14.1%	6.5	.	.	.	.
NC(=O)C[n+]1cccc(CNC(=O)c2ccc(OC(F)F)cc2)c1	i	9.1	-1.2%	4.8%	5.8%	-0.4	.	.	.	.
Cc1ccc2nc(-c3ccco3)c(CC3CCCCC3)n2c1	.	16.6	-32.1%	-35.7%	10µM*	-4.0	?	?	20.6µM*	16.3%
Cc1ccccc1OCCCCn1c(-c2ccc(Cl)cc2)nc2ccccc2c1=O	i	.	-9.6%	9.7%	23.3%	-1.1	.	.	.	.
O=c1c(Cc2ccc(Cl)cc2Cl)c(O)ccn1Cc1ccc(Cl)cc1	i	126.4	0.7%	-11.7%	11.2µM*	12.9	?	?	?	23.6%
CC(=O)Nc1cc(C(=O)N2CCCC(C)C2)cc2ncn(CCc3ccccn3)c12 (centres undefined)	i	.	.	.	.	.	.	.	.	.
COc1ccc(NS(=O)(=O)c2cccc(NC(=O)CCC(=O)c3ccc(Cl)cc3)c2)cc1	?	12.0	-23.0%	-15.5%	10µM*	2.0	16.4µM*	?	?	45.6%
CC12CCC(C(=O)N(CSC(=S)N/N=C\c3ccccc3Cl)C1=O)C2(C)C (centres undefined)	i	-7.9	-3.1%	-17.2%	-11.8%	1.5	.	.	.	.
O=C(NCc1cccnc1)c1cc(Sc2cccc(Cl)c2)nc2ccccc12	i	5.9	-14.4%	-18.7%	11.2µM*	3.5	?	-28.9%	?	26.7%
C=C1CCN(C(C(=O)NCc2ccc(Cl)c(Cl)c2)C(C)C)S(=O)(=O)c2ccccc21 (centres undefined)	.	.	-20.1%	.	?	.	.	.	.	.
CC(C)(C)c1nnc(NC(=O)CCS(=O)(=O)c2ccccc2)s1	?	10.0	5.6%	28.2%	7.08µM*	0.7	3.66µM*	-10.2%	?	29.5%
COc1cc2oc(=O)cc(-c3ccc(-c4ccc(O)cc4)cc3)c2c(OC)c1OC	?	22.1	-14.3%	?	11.2µM*	-7.2	18.4µM*	?	?	69.7%
Cc1ccc(C)c(N2N=C(C(=O)Nc3ccccc3N3CCCC3)CCC2=O)c1	i	10.2	-21.6%	-14.2%	22.4µM*	1.3	11.6µM*	-14.4%	?	2.1%
O=C(c1ccc(Cl)cc1)C(CN1CCCC1)c1ccccc1 (centres undefined)	.	?	-115.5%	.	7.94µM*	-7.0	3.66µM*	8.2µM*	2.59µM*	?
O=C(NCc1cccnc1)c1ccc(-c2ccc(Cl)cc2)o1	i	0.0	-28.7%	.	?	-3.5	.	.	.	.
CCn1c(C)c(C)c2cc(C(=O)NCC(C)c3ccccc3)ccc21 (centres undefined)	.	.	-39.8%	.	-24.4%	-5.8	.	.	.	.
CCN(CC)CCN	i	.	.	2.9%	.	.	.	.	.	.
N#CC(c1ccc(Cl)cc1)c1ccc2c(C(F)(F)F)cc(C(F)(F)F)nc2n1 (centres undefined)	2µM*	0.0	-38.1%	0.708µM*	3.55µM*	0.7	5.17µM*	6.51µM*	1.46µM*	102.8%
Cc1ccc(Cn2c3ccccc3c3cnn(CC(=O)N4CCCCCC4)c(=O)c32)cc1	.	.	-8.9%	.	.	2.5	.	.	.	.
O=C(Nc1cccc(Cl)c1)c1ccc(F)c(S(=O)(=O)NCc2cccs2)c1	i	5.5	-31.1%	?	10µM*	2.4	?	?	?	10.6%
CC(C)CC(=O)NC(NC(=S)Nc1ccccc1)C(Cl)(Cl)Cl (centres undefined)	i	-26.2	-33.6%	-26.5%	-13.7%	-4.8	.	.	.	.
CCC(=O)N1CCN(c2ccc(NC(=O)c3ccc([N+](=O)[O-])o3)cc2Cl)CC1	?	?	-87.3%	?	7.94µM*	-7.9	3.66µM*	9.2µM*	20.6µM*	-14.6%
